HCV inhibitor = blocks hepatitis C virus. Huh7.5.1 HCVcc-Cre infection, luciferase reporter, 44 h. Potency, µM (highest dose often 41.8 µM), actives largely listed as inhibitors. hit rate 3.4% among 340,000; active = well fitted inhibition curve with a large enough effect; inconclusive = small, poorly fitted or top-dose-only effect, or another doubt; inactive = no such curve, though single readings can be large or run the other way
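1,000 cells/well; 4 h culture; + compound; + HCVcc-Cre (~0.5 moi); 44 h; luciferase substrate, RT 15 min; read 15 sec.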
VACV Venus inh = vaccinia inhibition (Venus reporter); Vaccinia virus Venus reporter expression, fluorescence; Potency, µM (highest dose often 36.5 µM), actives largely listed as inhibitors; hit rate 0.46% among 330,000; calls by dose curve; tested in A549 cells; note: nearly all actives have a fitted effect of over 30% in size
HCMV antiviral = blocks human cytomegalovirus replication; activity change, negative = inhibition, % at 57.5 µM; HFF cells, HCMV-luciferase reporter, 72 h; active compounds read low; hit rate 4.5% among 410,000; in the data active = activity change below about -60%; inconclusive = no clear call, values can overlap the other calls; inactive = above about -39%
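After 16 h attachment at 37C, HFF cells received test compound and HCMV-luciferase (1 PFU/cell); reporter luminescence read 72 h later, data normalized against buffer-only and known inhibitor Salinomycin.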
VACV mCherry inh = vaccinia inhibition (mCherry reporter). Vaccinia virus mCherry reporter infection, fluorescence. Potency, µM (titrated, usually from 36.5 µM), most hits filed as inhibitors. hit rate 0.63% among 310,000. AID 720579; calls by dose curve; tested in A549 cells; note: nearly all actives have a fitted effect of over 35% in size
FMDV antiviral = foot and mouth disease virus antiviral activity | Potency, µM (titrated, usually from 57.9 µM), usual class: inhibitors | FMDV antiviral cell-based qHTS | hit rate 1.2% among 410,000 | AID 1159524; calls by dose curve; tested in HEK293T cells; note: read-out not given here; nearly all actives have a fitted effect of over 45% in size
Large screens that a line does not name were inactive; ! = not confirmed by another sample. In the library only some 7.3% were active in any assay of this set; here they are far more common.

Cc1ccc(-c2cc(C(F)F)n3ncc(C(=O)N4CCCc5ccccc54)c3n2)cc1	none
CC(C)c1nnc(NC(=O)CSc2nc3ccccc3s2)s1	HCMV antiviral -73 (no result: VACV Venus inh, VACV mCherry inh)
CCC(=O)Nc1nc2ccccc2n1Cc1ccccc1	HCV inhibitor inconclusive, HCMV antiviral -92 (no result: VACV Venus inh, VACV mCherry inh)
Cn1c(Sc2ccc(Cl)cc2)c(C=O)c2ccccc21	HCV inhibitor 10µM, HCMV antiviral inconclusive, FMDV antiviral inconclusive (no result: VACV mCherry inh)
O=C(NCCc1csc(-c2ccc(F)cc2)n1)c1cccs1	FMDV antiviral inconclusive (no result: HCV inhibitor)
CCCNC(=O)C(Cc1ccc(OC)cc1)NC(=O)c1ccc(Cl)cc1 (configuration not stated)	none
COC(=O)C1=C(N)Oc2cc(N(C)C)ccc2C1c1ccccc1OC (configuration not stated)	HCV inhibitor 6.3µM, VACV Venus inh inconclusive, VACV mCherry inh inconclusive
O=[N+]([O-])c1ccc(Sc2nnnn2-c2ccccc2)c(Cl)c1	HCMV antiviral -73, FMDV antiviral inconclusive (no result: VACV Venus inh, VACV mCherry inh)
COC(=O)c1c(C)[nH]c2ccccc12	none (no result: HCV inhibitor, VACV Venus inh, VACV mCherry inh, FMDV antiviral)
Cc1nn(CCCC(=O)NCc2ccccc2)c(=O)c2cc3sccc3n12	HCMV antiviral inconclusive (no result: HCV inhibitor)
O=[N+]([O-])c1cc(O)c2ncccc2c1	HCV inhibitor 0.562µM, VACV Venus inh 1µM, HCMV antiviral -97.3, VACV mCherry inh 1µM
Cc1nc2c(ccc3nc(NC(=O)c4ccc5c(c4)OCCO5)sc32)s1	HCV inhibitor inconclusive, HCMV antiviral -82 (no result: FMDV antiviral)
O=C(Nc1ccncc1)c1ccc(Cl)cc1	none (no result: VACV Venus inh, VACV mCherry inh)
Cc1cccc2c1NC1(CCCC1)CC2C (configuration not stated)	HCMV antiviral -63.0 (no result: VACV Venus inh, VACV mCherry inh)
CC(=O)Nc1ccc(S(=O)(=O)Nc2ccc3nc(C)sc3c2)cc1	HCV inhibitor inconclusive, HCMV antiviral -76
CCCC(=O)N(c1ccc2oc(-c3ccccc3)c(C(=O)OCC)c2c1)S(=O)(=O)c1ccc(C)cc1	none (no result: HCV inhibitor)
O=C(N/N=C/c1ccc(N2CCOCC2)cc1)c1ccncc1	none
COc1ccccc1/C=C/C(=O)/C=C/c1ccccc1O	HCV inhibitor inconclusive, HCMV antiviral -98.0, VACV mCherry inh inconclusive
CCCCCCCOC(=O)C[N+](C)(C)CCOC1CC2CCC1(C)C2(C)C (configuration not stated)	HCV inhibitor inconclusive, VACV Venus inh inconclusive, HCMV antiviral -73.1, FMDV antiviral 35.5µM
O=c1c(-c2ccc(Cl)cc2)nc2cnc(N3CCNCC3)nc2n1-c1ccccc1	none (no result: HCV inhibitor, VACV Venus inh, HCMV antiviral, VACV mCherry inh)
CN1CCN(C(=O)CCN2C(=O)/C(=C\c3ccc(Cl)cc3Cl)SC2=S)CC1	FMDV antiviral 35.5µM
CN(Cc1ccccc1)S(=O)(=O)c1ccc(NC(=S)NC(=O)C2CCCCC2)cc1	HCV inhibitor 10µM, VACV mCherry inh inconclusive
c1ccc2c(c1)OC(CCCN1CCCCC1)c1ccccc1S2 (configuration not stated)	HCV inhibitor 25µM
COc1ccc2nc3cc(Cl)ccc3c(Nc3cc(C(C)C)c(O)cc3C)c2c1	HCV inhibitor 11µM, VACV Venus inh inconclusive, HCMV antiviral inconclusive, VACV mCherry inh inconclusive, FMDV antiviral inconclusive
Cc1ccc(C)c(S(=O)(=O)c2nnn3c2nc(Nc2ccc(F)c(Cl)c2)c2sccc23)c1	VACV Venus inh inconclusive, VACV mCherry inh inconclusive (no result: HCV inhibitor)
Cc1ccc(S(=O)(=O)N2CCCCC2)cc1NC(=O)CSc1ncnc2ccccc12	HCV inhibitor inconclusive, VACV Venus inh inconclusive, HCMV antiviral -71, VACV mCherry inh 11µM
Cc1cc(OCCCSc2nc(-c3ccc(C(C)(C)C)cc3)nc3cc(=O)[nH]n23)ccc1Cl	HCMV antiviral -64 (no result: HCV inhibitor)
C[C@@H]1CN([C@H](C)CO)C(=O)c2cccc(NC(=O)Nc3ccc(F)cc3)c2O[C@H]1CN(C)C(=O)Nc1ccc(C(F)(F)F)cc1	HCV inhibitor inconclusive, VACV Venus inh inconclusive, HCMV antiviral -61.2, FMDV antiviral inconclusive
COC(=O)C1CCN(Cc2ccc3c(c2)CN(C(=O)c2ccnn2C)CCO3)CC1	none (no result: HCV inhibitor, HCMV antiviral)
Cc1cc(C2=NNC(=NCCc3ccccc3)SC2)c(C)n1CC1CCCO1 (configuration not stated)	HCV inhibitor 11.2µM
c1ccc(Nc2nc(-c3ccccc3)nc3ccccc23)cc1	HCV inhibitor 14µM (no result: VACV Venus inh, VACV mCherry inh)
Cc1ccc(C(c2sc3nc(-c4ccco4)nn3c2O)N2CCC3(CC2)OCCO3)cc1 (configuration not stated)	none (no result: HCV inhibitor)
CCOc1cc(CNc2ccc3c(c2)OCCO3)cc(Br)c1OCC(N)=O	VACV Venus inh inconclusive (no result: FMDV antiviral)
c1ccc(CSc2nc3ccccc3[nH]2)cc1	none
O=C(c1ccc2c(c1)OCO2)N(Cc1ccco1)C1(C(=O)NC2CCCCC2)CCCCC1	HCV inhibitor 10µM (no result: VACV Venus inh, VACV mCherry inh)
CCc1ccccc1NC(=O)c1noc2c1CC(C(C)(C)C)CC2 (configuration not stated)	none (no result: HCV inhibitor)
CCC(Sc1nc2ncccc2[nH]1)C(=O)NCCc1ccccc1 (configuration not stated)	HCMV antiviral -61
Cc1ccc(NC(=O)c2cc3c([nH]c2=O)CC(c2ccccc2)CC3=O)cc1 (configuration not stated)	none (no result: HCV inhibitor, HCMV antiviral, FMDV antiviral)
O=S(=O)(c1ccc(Cl)cc1)N1CCN=C1SCc1cccnc1	HCMV antiviral -75.2
O=C(N/N=C/c1ccccn1)c1c[nH]c2ccccc12	none
CCc1nn(CCCC(=O)N2CCN(c3cccc(C)c3C)CC2)c(=O)c2cc3occc3n12	HCV inhibitor 14.1µM, FMDV antiviral inconclusive (no result: VACV Venus inh, VACV mCherry inh)
Cc1cccc2nc(-c3cccnc3)c(Nc3ccccc3)n12	HCMV antiviral -74, VACV mCherry inh inconclusive, FMDV antiviral 32µM
C=CCCC(=O)N1C[C@H]2CON(C)[C@H]2C[C@H]1c1ccc(Br)cc1	HCMV antiviral -101 (no result: HCV inhibitor)
CC(C)C(=O)Nc1nnc(S(=O)(=O)N(C)Cc2ccc(F)cc2)s1	HCMV antiviral inconclusive (no result: HCV inhibitor)
C=C1[C@@H](O)[C@@H]2O[C@]3(CC[C@H](/C=C/[C@@H](C)[C@@H]4CC(C)=CC5(O[C@H](C[C@@](C)(O)C(=O)OC)CC[C@H]5O)O4)O3)CC[C@H]2O[C@@H]1[C@@H](O)C[C@H](C)[C@H]1OC2(CCCCO2)CC[C@H]1C (some centres not stated)	HCV inhibitor 0.56µM, VACV Venus inh 1.3µM, VACV mCherry inh 1.3µM (no result: HCMV antiviral)
OCCN1CCN(Cc2ccc3c(c2)CN(Cc2cccc4ncccc24)CCO3)CC1	none (no result: HCV inhibitor, HCMV antiviral)
CCCCNC(=O)Cn1nc(Cc2ccncc2)c2ccccc2c1=O	HCMV antiviral -62 (no result: VACV Venus inh, VACV mCherry inh)
CCCCN(C)C(=O)c1ccc2c(c1)N(Cc1cccc(Cl)c1)C(=O)c1ccccc1S2=O (configuration not stated)	HCMV antiviral -81 (no result: HCV inhibitor)
Nc1nc(Cl)cc(N2CCCC2)n1	none
CCc1ccc(NC(=O)c2ccc3[nH]c(C)c(C)c3c2)cc1	none (no result: HCV inhibitor)
COc1ccccc1NC(=S)NC1CC2CCC1C2 (configuration not stated)	HCMV antiviral inconclusive (no result: VACV Venus inh, VACV mCherry inh)
CCC(=O)Nc1ccc2nc(SCCOc3cccc(C)c3)sc2c1	HCMV antiviral -63.5 (no result: HCV inhibitor)
CN1CCC(N(C)S(=O)(=O)c2ccc(C(C)(C)C)cc2)CC1	HCV inhibitor inconclusive, HCMV antiviral -91 (no result: VACV Venus inh, VACV mCherry inh)
O=C(Cn1nc(Cc2cccnc2)c2ccccc2c1=O)Nc1ccc(F)c(Cl)c1	VACV mCherry inh inconclusive, FMDV antiviral inconclusive (no result: HCV inhibitor)

Bioassay records deposited in PubChem BioAssay by National Center for Advancing Translational Sciences (NCATS).
